About 14,000 (4.5%) of roughly 310,000 compounds showed an effect of 50% or more. The effect is printed as a negative number. The list comes from a sample in which strong results are over-represented; it also holds similar structures and randomly drawn compounds.
Molecular target: human ether-à-go-go-related gene (hERG) potassium channel (human, UniProt Q12809)
Test: primary screen, population patch clamp on CHO cells stably expressing hERG; higher = less effect of the substance
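Also: peak tail current of the secondary pulse compared with the same well before compound.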

Chain of human ether-à-go-go-related gene (hERG) potassium channel (Q12809 whole entry, looked up): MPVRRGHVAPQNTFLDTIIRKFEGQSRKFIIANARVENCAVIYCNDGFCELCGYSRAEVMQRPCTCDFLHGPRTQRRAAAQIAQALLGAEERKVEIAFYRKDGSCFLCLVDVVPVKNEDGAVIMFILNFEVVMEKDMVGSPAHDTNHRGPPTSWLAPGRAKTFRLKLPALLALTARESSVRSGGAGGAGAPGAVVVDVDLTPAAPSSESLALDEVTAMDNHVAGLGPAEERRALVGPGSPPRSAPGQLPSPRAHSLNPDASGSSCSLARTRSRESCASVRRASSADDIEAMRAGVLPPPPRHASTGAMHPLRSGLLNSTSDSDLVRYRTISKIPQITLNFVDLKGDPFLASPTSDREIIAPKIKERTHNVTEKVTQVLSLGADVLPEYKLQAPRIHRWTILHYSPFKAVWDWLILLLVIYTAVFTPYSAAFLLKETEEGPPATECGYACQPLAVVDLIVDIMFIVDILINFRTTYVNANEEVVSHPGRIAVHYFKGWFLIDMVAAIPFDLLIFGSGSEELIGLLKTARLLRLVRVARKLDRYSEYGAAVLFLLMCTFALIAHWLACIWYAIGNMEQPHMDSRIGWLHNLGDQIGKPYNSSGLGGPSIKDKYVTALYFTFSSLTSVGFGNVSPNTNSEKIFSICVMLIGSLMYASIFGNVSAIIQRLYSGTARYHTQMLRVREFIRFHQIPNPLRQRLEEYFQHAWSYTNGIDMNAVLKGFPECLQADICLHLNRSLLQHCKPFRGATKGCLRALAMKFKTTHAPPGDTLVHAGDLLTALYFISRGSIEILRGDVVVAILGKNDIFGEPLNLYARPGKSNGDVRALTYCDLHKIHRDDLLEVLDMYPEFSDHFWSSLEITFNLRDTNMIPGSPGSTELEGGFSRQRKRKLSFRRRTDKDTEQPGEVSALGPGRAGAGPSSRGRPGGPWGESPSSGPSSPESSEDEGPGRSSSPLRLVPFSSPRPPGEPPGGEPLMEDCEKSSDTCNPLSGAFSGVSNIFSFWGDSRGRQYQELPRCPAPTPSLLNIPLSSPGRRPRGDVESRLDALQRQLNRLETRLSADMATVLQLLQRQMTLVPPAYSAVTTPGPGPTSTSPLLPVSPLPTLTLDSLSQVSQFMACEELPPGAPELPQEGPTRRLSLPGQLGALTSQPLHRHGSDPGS

Structure (SMILES) | hERG current change (%, negative = inhibition) at 10uM [%]
Cc1cccn2c(=O)c3cc(C(=O)NCCN4CCOCC4)c(=N)n(CCCN4CCOCC4)c3nc12 | 15.2
COc1cccc(OC)c1OCCOc1ccc(C(=O)c2ccccc2)cc1 | -4.82
CCOC(=O)N1CCN(C(=O)C2CCC(CNS(=O)(=O)c3ccccc3)CC2)CC1 (stereo not shown) | 3.18
O=S(=O)(NC1CCCCC1NS(=O)(=O)c1ccc(F)cc1)c1ccc(F)cc1 (stereo not shown) | -5.29
O=C(NCCc1cccc(Cl)c1)c1cccc([N+](=O)[O-])c1 | -15.7
CCc1ccc(-c2nc(CN3CCC(C(=O)NCc4ccco4)CC3)c(C)o2)cc1 | -66.3
Cc1ccc(-n2ncc3c(SCC(=O)Nc4cc(C)on4)ncnc32)c(C)c1 | 17.9
N#Cc1nc(-c2ccccc2Cl)oc1NCc1ccco1 | -8.28
COC(=O)C1=C[C@@H](C(=O)OC)[C@@H]2C3=C(C(=O)[C@]2(C)NC(=O)c2ccccc2)[C@H](C)n2c(=O)n(-c4ccccc4)c(=O)n2[C@@H]3C1 | 7.6
CN1CCc2c(sc3nc(SCC(=O)NCc4ccco4)n(-c4ccccc4)c(=O)c23)C1 | -10.6
Cc1cccn2c(=O)nc(SCC(=O)N3CCCC3)nc12 | -22.6
O=C(c1cccc(F)c1)N1C2C=CC(C2)C1(C(F)(F)F)C(F)(F)F (stereo not shown) | -0.667
Cc1ccc2c(c1)-c1ncc(C(=O)c3cc(Br)ccc3O)cc1CO2 | 15.7
C=CCN(c1ccccc1C(=O)NCC(=O)O)S(=O)(=O)c1ccccc1C | 24.7
O=C(NCCn1cc(SCc2ccc(F)cc2)c2ccccc21)c1c(F)cccc1F | 9.31
CC(C)(c1ccccc1)c1ccc(OCCCN2CCNCC2)cc1.O=C(O)C(=O)O | 3.19
C[C@H](NS(=O)(=O)c1ccc2c(c1)OCCCO2)C(=O)N1CCN(c2ccc(F)cc2)CC1 | -34.8
Cc1noc(C)c1COc1ccc(C(=O)O)cc1 | 17.1
COc1ccc(C(=O)N2CCCC(CNC(=O)c3ccc(F)cc3)C2)cc1OC (stereo not shown) | 3.14
CN1CCN(CP(=O)(N2CCOCC2)N2CCOCC2)CC1 | 1.13

Structure (SMILES) | hERG current change (%, negative = inhibition) at 10uM [%]
COCCn1nnnc1CN1CCC(NC(=O)Nc2cccc(OC)c2)CC1 | 8.3
O=C(c1cccnc1)N1C2C=CC(C2)C1(C(F)(F)F)C(F)(F)F (stereo not shown) | 14.6
Cn1cnc([N+](=O)[O-])c1Sc1ccc([N+](=O)[O-])cc1 | -62.1
O=C(OC1CCOC1=O)c1ccc(CO)cc1 (stereo not shown) | 27.4
Cc1ccc(C)c(NC(=O)CCN2CC(C)OC(C)C2)c1 (stereo not shown) | 1.59
COc1cc(C2C(C#N)=C(N)Oc3c2c(-c2ccccc2)nn3-c2ccccc2)cc(OC)c1OC (stereo not shown) | -65
Cc1ccc(-n2[nH]c(C)c(/C=N/c3ccccn3)c2=O)cc1 | 2.58
COc1ccc(/C=C/CN2CCN(Cc3ccc(F)cc3)C(CCO)C2)cc1 (stereo not shown) | -58.5
Cc1ccc(-c2noc(CN3C(C)CCCC3C)n2)cc1 (stereo not shown) | 2.64
CCOC(=O)/C=C1\SCC(=O)N1CC(=O)NC(C)C | 21.2
CCOc1cc(-c2nc3ccccn3c2NCC2CCCO2)ccc1O (stereo not shown) | -64.7
O=C(CSc1nc(-c2ccccc2)cs1)NCc1ccco1 | -14.9
O=C(OCC(O)CN1CCCCC1)C12CC3CC(CC(C3)C1)C2 (stereo not shown) | -16.3
CN1CCN(c2ccc(NC(=S)NC(=O)/C=C/c3ccco3)cc2)CC1 | -7.96
Cc1cccnc1NC1=NCC(C)S1 (stereo not shown) | 3.1
C/C=C/c1ccc(OCCCCOc2ccccc2C(C)=O)c(OC)c1 | -12.1
Cc1cc(C)n(-c2nc(C)nc3c2cnn3-c2ccccc2)n1 | 13
CS(=O)(=O)N(Cc1ccccc1)c1ccc(C(=O)NCCSCc2ccco2)cc1 | -18
COC(=O)C(C)Oc1ccc2c(-c3cccc([N+](=O)[O-])c3)cc(=O)oc2c1 (stereo not shown) | -25.8
CCC(=O)c1ccc(OCC(O)CN2CCN(c3ccccn3)CC2)cc1 (stereo not shown) | -34

Structure (SMILES) | hERG current change (%, negative = inhibition) at 10uM [%]
Cc1ccccc1C(=O)O/N=C1\CCS(=O)(=O)c2sccc21 | 8.17
CCOC(=O)CNC(=O)CSc1nc2cccnc2n1Cc1ccccc1 | -53.9
CCN(CC)CCn1c(SCC(=O)Nc2ccc(F)cc2)nc2c(sc3ccccc32)c1=O.Cl | -14.9
c1ccc2c3c([nH]c2c1)-c1[nH]ncc1CC3 | 1.38
CCCNC(=O)C1CCN(c2cc(-c3ccccc3)nc3ncnn23)CC1 | -75.8
CCN(c1ccc(NS(=O)(=O)c2cc(Cl)ccc2Cl)cc1)C(C)C | -0.282
CSc1cccc(NC(=O)c2ccccn2)c1 | 7.57
O=C(NCCCc1ccncc1)C1CCC(=O)N(Cc2cccc(F)c2)C1 (stereo not shown) | -14.5
C=C[C@@H]1C2=CCOC(=O)C2=CO[C@H]1O[C@@H]1O[C@H](CO)[C@@H](O)[C@H](O)[C@H]1O | 20.1
N#Cc1ccc(CN2CCN(C(=O)CC(NC(=O)c3ccccc3)c3ccccc3)CC2)cc1 (stereo not shown) | -81.2
O=C(Nc1ccc(F)cc1F)c1cccn(Cc2ccccc2)c1=O | 13.1
O=c1cc(CCl)nc2sc3ccccc3n12 | 8.04
Cn1c(N)c(C(=O)CSc2nc3ccccc3c(=O)n2CCCN2CCOCC2)c(=O)n(C)c1=O | 2.7
CCOC(=O)Nc1ccc2c(c1)OCO2 | 26.2
NC(=O)c1cc(Cc2ccccc2)sc1NC(=O)c1ccco1 | -13.6
CCOC(=O)C1CCCN(Cc2c(Cl)cccc2Cl)C1 (stereo not shown) | -6.47
Cc1cc(C)c2c(=O)[nH]n(C(C)C)c2n1 | 7.27
COc1cccc(-c2nnc(SCC(=O)OC(C)C)n2Cc2ccco2)c1 | -15.3

From PMC4336329 (PLoS ONE, 2015)
